Experimental findings from PubChem BioAssay (NCATS) are described below.

The structures appear in SMILES notation. Inconclusive results are not listed. Calls of active or inactive are those of the source. Calls come from the whole dose curve.

Chain of Vitamin D3 receptor (Homo sapiens) (P11473 whole entry, looked up): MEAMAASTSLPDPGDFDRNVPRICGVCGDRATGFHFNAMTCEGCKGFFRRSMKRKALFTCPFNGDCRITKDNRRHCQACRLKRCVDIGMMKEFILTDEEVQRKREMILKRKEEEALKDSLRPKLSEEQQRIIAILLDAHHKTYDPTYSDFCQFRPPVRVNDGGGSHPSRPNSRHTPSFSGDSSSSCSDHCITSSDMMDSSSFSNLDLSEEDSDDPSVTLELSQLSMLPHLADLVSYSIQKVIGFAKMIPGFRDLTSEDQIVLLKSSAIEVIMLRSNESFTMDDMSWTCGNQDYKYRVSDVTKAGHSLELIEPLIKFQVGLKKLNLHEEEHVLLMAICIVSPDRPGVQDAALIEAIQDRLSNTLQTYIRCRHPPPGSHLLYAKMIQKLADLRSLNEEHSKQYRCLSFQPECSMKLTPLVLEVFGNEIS

In this assay the target is Vitamin D3 receptor (Homo sapiens) (UniProt P11473). Put plainly: qHTS assay for small molecule agonists of vitamin D receptor signaling (AID 588543). To be noted: HEK293T VDR-UAS-bla, beta-lactamase ratio, 16 h; series mostly up to 76.8 µM. From the text:
NIH Chemical Genomics Center [NCGC]
U.S. Environmental Protection Agency [EPA]
National Institutes of Environmental Health Sciences [NIEHS]
National Toxicology Program [NTP]
The Vitamin D receptor (VDR) is a member of nuclear hormone receptor superfamily and it plays a critical role in calcium homeostasis and bone metabolism. It plays a role in inducing cell differentiation, inhibiting cell growth and in thrombogenicity. So, VDR that mediates these effects represents a pharmacological target in prevention and treatment of hyperproliferative malignancies, such as cancer and psoriasis, cardiovascular, immunological, inflammatory and renal diseases etc.
NCGC Assay Protocol Summary
Using a beta-lactamase reporter-gene under control of Vitamin D receptor (VDR) response element, a cell-based assay [GeneBLAzer (VDR -UAS-bla assay developed by Invitrogen] was used to measure VDR ligands signaling. GeneBLAzer VDR -UAS-bla HEK293T cells were used with assay medium containing 2% charcoal-stripped FBS. The assay was performed in clear bottom black Greiner 1536-well plates. 1-alpha,25-Dihydroxy vitaminD3 was used as a positive control in the screen. Library compounds were measured for their ability to stimulate the reporter gene activity. Compounds were screened in a titration series in 1536-well format. The fluorescence intensity (405 nm excitation, 460/530 nm emission) was measured using an EnVision plate reader. Data was normalized relative to 1-alpha,25-Dihydroxy vitaminD3 control (50 nM, 100%) and DMSO only wells (basal, 0%). Concentration-response titration points for each compound were fitted to the Hill equation yielding concentrations of half-maximal stimulation (EC50) and maximal response (efficacy) values.
qHTS protocol for VDR beta-lactamase assay in agonist mode
[Step] [Parameter] [Value] [Description]
1. Reagent; 6 uL; 2000 cells/well
2. Incubation; 37 C for 5 hrs
4. Controls (1-alpha,25-Dihydroxy vitaminD3); 23 nL,
- Final concentrations of 50 nM and 15 nM in two columns
5. Incubation; 37 C for 16 hrs
6. Detection reagent; 1 uL of CCF4-dye
7. Incubation; RT for 2 hrs
8. Detection; Fluorescence; Envision plate reader
(Quantitative high-throughput screening tests each substance at several concentrations.)
Consider `S=P(N1CC1)(N1CC1)N1CC1`, for which the result was inactive.
Turning to `Cc1ccnc2c1NC(=O)c1cccnc1N2C1CC1`, the result was inactive.
Take `NNC(=O)c1ccncc1`: the outcome was inactive.
For the compound `Cc1cc(NS(=O)(=O)c2ccc(N)cc2)no1`, the result was inactive.
The result for `CCc1cc(C(N)=S)ccn1` reads “inactive”.
Then `Cc1nnc(NS(=O)(=O)c2ccc(N)cc2)s1`, with “inactive”.
With `OC(Cn1cncn1)(Cn1cncn1)c1ccc(F)cc1F`, the outcome was inactive.
Take `COc1ccc2cc3[n+](cc2c1OC)CCc1cc2c(cc1-3)OCO2`: the outcome was inactive.
As to `C[C@]12C=CC(=O)C=C1CC[C@@H]1[C@@H]2C(=O)C[C@@]2(C)[C@H]1CC[C@]2(O)C(=O)CO`, the result was inactive.
For the compound `CN(C)c1ccc(C(=C2C=CC(=[N+](C)C)C=C2)c2ccc(N(C)C)cc2)cc1`, the outcome was inactive.
As to `CC[C@H](C)C(=O)O[C@H]1C[C@@H](C)C=C2C=C[C@H](C)[C@H](CC[C@@H]3C[C@@H](O)CC(=O)O3)[C@H]21`, the outcome was inactive.
As to `CC(=O)CC(c1ccccc1)c1c(O)c2ccccc2oc1=O` (centres undefined), the result was inactive.
For the compound `N=C(N)c1ccc(OCCCCCOc2ccc(C(=N)N)cc2)cc1`, the result was inactive.
The result for `CC(=O)[C@H]1CC[C@H]2[C@@H]3CCC4=CC(=O)CC[C@]4(C)[C@H]3CC[C@]12C` reads “inactive”.
